Test results taken from PubChem BioAssay AID624377 (The Scripps Research Institute Molecular Screening Center, 2012).
About 680 (0.19%) of roughly 360,000 compounds were called active. The sample as a whole holds a higher share of actives than the screen did. Values without a mark were called inactive. No stated cut-off is given here; in the data, active means inhibition above about 25%; inactive means the rest.

These compounds were tested against Arf-GAP with SH3 domain, ANK repeat and PH domain-containing protein 1 (Homo sapiens) (UniProt Q9ULH1) (assay: inhibitors of human ASAP1 ArfGAP activity, primary screen, biochemical, fluorescence polarization (AID 624377;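 further: 0% = vehicle with enzyme and substrate and 100% = no enzyme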)). Conditions: ASAP1-stimulated ARF1 GTP hydrolysis, GDP FP detection; at 16.5 µM; stronger effect = higher value.
Sequence of Arf-GAP with SH3 domain, ANK repeat and PH domain-containing protein 1 (Homo sapiens) (Q9ULH1 325-724 limits assumed): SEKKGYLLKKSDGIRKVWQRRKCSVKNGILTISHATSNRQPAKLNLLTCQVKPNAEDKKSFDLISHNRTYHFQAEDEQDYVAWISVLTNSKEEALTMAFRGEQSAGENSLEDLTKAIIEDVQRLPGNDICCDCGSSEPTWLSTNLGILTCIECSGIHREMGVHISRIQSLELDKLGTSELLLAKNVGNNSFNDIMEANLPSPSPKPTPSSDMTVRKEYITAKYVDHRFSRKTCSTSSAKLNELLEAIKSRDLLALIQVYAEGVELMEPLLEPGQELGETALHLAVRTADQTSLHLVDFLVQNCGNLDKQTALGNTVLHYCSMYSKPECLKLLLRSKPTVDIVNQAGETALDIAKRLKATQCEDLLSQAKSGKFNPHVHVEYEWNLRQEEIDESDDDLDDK

Compound | inhibition
O=C(NC1=CC(=O)c2ccccc2C1=O)c1ccccc1 | 26.4% (active)
c1ccc(-c2cc(-c3nnc4sc(-c5ccccn5)nn34)[nH]n2)cc1 | 28.1% (active)
COCCNc1nc(Nc2ccccc2Cl)c2sc(-c3ccccc3)cc2n1 | 13.4%
COC(=O)Nc1nc2ccc(C(=O)C3CC3)cc2[nH]1 | 3.58%
O=C1[C@@H](c2ccccc2)[C@@H](c2ccccc2)N1c1ccccc1 | -13%
COc1cccc(-c2cc(NC(C)=O)c3ncc(-c4cccc(C(C)=O)c4)n3c2)c1 | -0.92%
COc1ccc(-c2ccccc2C2Cc3nnccc3CN2C(=O)Nc2ccccc2)cc1 (stereo unspecified) | -1.04%
O=C1Nc2ccccc2C1=NN=Cc1ccco1 | 1.27%
CC(=O)C1=C(C)N(Cc2ccccc2)C(=S)NC1c1cccc(Br)c1 (stereo unspecified) | -2.66%
CC(=O)Nc1cccc(-c2cc(NC(C)=O)c3ncc(-c4ccccc4)n3c2)c1 | -3.7%
COc1ccccc1CCn1cnc(-c2ccccc2)c1C(C)C | 16.9%
COc1ccccc1C(=O)N1O[C@]23C=C[C@]14C[C@@H](O)CC[C@]4(C)C2CC[C@]1(C)[C@@H]([C@H](C)/C=C/[C@H](C)C(C)C)CC[C@H]13 (stereo partly specified) | 6.77%
COC(=O)Cc1nnn2c1[C@H](C)[C@H](c1ccccc1[N+](=O)[O-])OCC2 | 5.28%
Nc1[nH]c(C(=O)c2ccccc2)c(-c2ccc(Cl)cc2Cl)c1C(=O)c1ccccc1 | 1.42%
COCCCNC(=O)C[C@H]1C[C@@]2(C(=O)OC)C(=C[C@H](C(C)(C)C)O[C@@H]2C)N(Cc2ccc3c(c2)OCO3)C1=O | -0.04%
COC(=O)C1=C(C)N(Cc2ccc(C(F)(F)F)cc2)C(=NCc2ccc(C(F)(F)F)cc2)NC1c1cccc(Cl)c1 (stereo unspecified) | 1.4%

Compound | inhibition
COC(=O)C1=C(C)NC(=S)NC1c1ccc(OC)cc1 (stereo unspecified) | 3.47%
COc1cc(/C=N/Nc2nn3cnnc3c3ccccc23)cc(OC)c1OC | 27.1% (active)
CC(=O)N1C[C@@H](CO)[C@@H](N(C)C(=O)C(C)(C)C)C[C@H]1c1ccccc1Br | -5.76%
Brc1ccc(COCCc2cn(Cc3ccccc3)c3ccccc23)cc1 | -1.81%
CCN(CC)c1ccc2cc(C(N)=O)/c(=N\NC(=O)c3ccncc3)oc2c1 | 26.4% (active)
Cc1cc(N2CCN(C(=O)OC(C)(C)C)C[C@H]2C)ccc1N1CCN(Cc2ccccc2)[C@H](C)C1 | 0.89%
Cc1ccc2nc(SCC(=O)N3CCN(c4ccccc4)CC3)nc(=O)n2c1 | 14.1%
COC(=O)[C@]12C[C@H](CC(=O)NCc3cccc(C(F)(F)F)c3)C(=O)N(Cc3ccc4c(c3)OCO4)C1=C[C@H](COCc1ccccc1)O[C@@H]2C | 2.38%
COC(=O)C1=C(C)N(Cc2ccccc2C(F)(F)F)C(=NCc2ccc(C(F)(F)F)cc2)NC1c1ccc(F)cc1 (stereo unspecified) | 8.73%
COc1ccc(NC(=O)N(C)C[C@@H]2OCCCC[C@@H](C)Oc3ccc(NC(=O)NC4CCCCC4)cc3C(=O)N([C@H](C)CO)C[C@@H]2C)cc1 | -0.3%
CCCCCCCCN1C(=O)[C@@H](CC(=O)NCc2ccc(C)o2)C[C@@]2(C(=O)OC)C1=C[C@H](C(C)(C)C)O[C@@H]2C | -18.4%
CC(C)C[C@H](NC(=O)CC1CCCC1)C(=O)N1CCC[C@H]1C(=O)NCc1ccccc1 | -6.9%
CN(C)C(=O)c1cccc(-c2cnc3c(NC=O)cc(-c4ccc(C(=O)N5CCOCC5)cc4)cn23)c1 | -9.18%
CC1CCN(C(=O)c2ncn3c2C(=O)N[C@@H](C)C3)CC1 | 1.95%
COc1ccc(CCNC(=O)c2ccc3c(c2)NC(=O)C(N2CCOCC2)S3)cc1OC (stereo unspecified) | -5.91%
